This note sets out measurements from PubChem BioAssay (NCI).

Test in all cases: NCI-60 one-dose screen, 48 h (100 = growth as untreated, 0 = no growth, -100 = all killed)
Settings in all cases: 10 µM unless noted

The subject of assay [1] is DU-145 prostate.
For assay [2], the system named is K-562 leukemia.
For assay [3], the system named is MALME-3M melanoma.
Assay [4] has as its system MDA-MB-231 breast.
In assay [5] the test system is RXF 393 renal.
In assay [6] the test system is SF-268 CNS.
For assay [7], the system named is SF-295 CNS.
For assay [8], the system named is SF-539 CNS.
The test system of assay [9] is UACC-257 melanoma.
Assay [10] deals with M14 melanoma.
Assay [11] relates to HCT-15 colon.
The subject of assay [12] is HT29 colon.
Assay [13] deals with SNB-75 CNS.
In assay [14] the test system is SNB-19 CNS.
The test system of assay [15] is U251 CNS.
Assay [16] relates to SK-MEL-5 melanoma.
Assay [17] concerns UACC-62 melanoma.
In assay [18] the test system is LOX IMVI melanoma.
In assay [19] the test system is SK-MEL-28 melanoma.
For assay [20], the system named is PC-3 prostate.

SMILES strings stand for the structures. The panel holds about 83,000 compounds, 20% with a hit somewhere; the sample as a whole holds those more often.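 For each line, cells grew in 96-well plates with the test compound present at a single concentration for 48 hours.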 Values without a mark were called inactive. Active and inactive are the calls of the source. The calls were made as follows: active = growth percent below 10; inactive = the rest.

In the case of `Cc1ccc(S(=O)(=O)N2CCC(=O)c3ccccc32)cc1`, the growth in [1] is 62%; in assay [2], 40.2%; in [3] it was 84.9%; in assay [4], 72.9%; in assay [5], 61%; in assay [6], 80.2%. The growth in [7] is 86.6%; in assay [8] it was 55.1%; in assay [9], 77.8%; in [10], 62%; in assay [11], 42.9%; in [12], 68.4%. The growth was 42.8% in assay [13]; 69.4% in assay [14]; 49.4% in assay [15]; 63.3% in [16]; 67.7% in [17]; 76.4% in assay [18]. Moreover, the growth in assay [19] was 80.3%.

With `O=C1/C(=C/c2ccccc2F)CN(C(=O)C(Cl)Cl)C/C1=C\c1ccccc1F`, the growth in [1] was -63.4% (active); in assay [2] it was -2.29% (active); in assay [3] it was -47% (active); in assay [4] it was -49.1% (active); in assay [5], -76.3% (active); in [6] it was -0.301% (active). Besides, the growth is -46.2% (active) in assay [7]; -85.9% (active) in assay [8]; -17.5% (active) in assay [9]; -43.7% (active) in [10]; -66.5% (active) in assay [11]; 3.2% (active) in [12]. The growth is -18.4% (active) in assay [13]; -84.1% (active) in [14]; -85.1% (active) in assay [15]; -41.3% (active) in assay [20]; -77% (active) in assay [16]; -86.4% (active) in assay [18]. Moreover, the growth in [19] is -58.9% (active).

As to `S=C(c1ccc2c(c1)OCO2)N1CCN(c2cccc(Cl)c2)CC1`, the growth in assay [1] is -0.195% (active); in [2], 29%; in assay [3] it was 40.7%; in [4], 36.2%; in assay [5], 42.1%; in [6], 41%. For the same compound, the growth in [7] is 9.3% (active); in [8], -4.83% (active); in assay [9], 54%; in assay [10], 13.5%; in assay [11], 24.1%; in [12], 4.72% (active). Moreover, the growth in assay [13] is 12.5%; in [14], 40.4%; in [15] it was 28.5%; in [16], -10.8% (active); in assay [17], 25.4%; in assay [18] it was 45.4%. Moreover, the growth in assay [19] is 53.5%.

For the compound `CN1CCN(C(=S)SCCCCOc2cc(=O)oc3ccccc23)CC1`, the growth was 90.6% in assay [1]; 64.3% in [2]; 93.3% in assay [3]; 89.1% in assay [4]; 99.5% in [5]; 87.7% in [6]. The growth in assay [7] is 77.7%; in assay [8] it was 98.9%; in assay [9], 85%; in assay [10], 103%; in assay [11] it was 88.3%; in assay [12], 78.5%. In addition, the growth in assay [13] is 93.8%; in assay [14], 94.7%; in assay [15], 87%; in [16], 69.5%; in [17], 73.9%; in assay [18] it was 93.9%. Also, the growth in assay [19] is 109%.

`O=c1ccc(=O)n(-c2nc(-c3ccc([N+](=O)[O-])cc3)cs2)[nH]1`: the growth in assay [1] was 97.7%; in assay [2], 95.2%; in assay [3], 114%; in assay [4], 105%; in [5], 88.4%; in [6] it was 95%. The growth in [7] is 98.1%; in [8] it was 97.3%; in [9], 102%; in assay [10] it was 101%; in assay [11] it was 96%; in assay [12] it was 55.6%. Moreover, the growth is 92% in [13]; 96.1% in assay [14]; 95.6% in [15]; 98.6% in assay [20]; 95.6% in assay [16]; 98.5% in [18]. Further, in [19], the growth is 105%.

For `Cc1ccc(CNc2c3ccccc3nc3ccccc23)cc1`, the growth in assay [1] is 33.5%; in assay [2] it was 2.99% (active); in [3], 16.2%; in [4], 43.2%; in assay [5], 10.1%; in assay [6], 51.9%. Further, the growth in assay [7] was 31.3%; in assay [8] it was 18.1%; in [9], 39.4%; in assay [10] it was 28%; in assay [11], 15.6%; in assay [12] it was 10.3%. Besides, the growth in assay [13] was 41.7%; in assay [14], 29.7%; in assay [15], 26%; in assay [20], 24.3%; in assay [16], 30.1%; in assay [18], 11.8%. Also, the growth in assay [19] is 59.5%.

Regarding `O=C1Nc2c(C(=O)O)cccc2/C1=N/c1n[nH]c(=S)s1`, the growth in assay [1] is 98.5%; in assay [2], 41.3%; in assay [3], 105%; in assay [4], 86.2%; in assay [5], 112%; in assay [6] it was 83.3%. The growth was 94.7% in assay [7]; 91.9% in assay [8]; 99.6% in assay [9]; 90.9% in assay [10]; 88.8% in assay [11]; 105% in assay [12]. Moreover, the growth is 98.8% in assay [13]; 95.1% in assay [14]; 84.9% in assay [15]; 84.2% in assay [20]; 102% in assay [16]; 61.2% in assay [18]. Besides, the growth in [19] was 107%.

As for `NC1=Nc2cc(OCCCCN3Cc4ccccc4C3)c(OCC3CC3)cc2C12CCCC2`, the growth is 65% in assay [1]; 2.5% (active) in [2]; -88.5% (active) in [3]; 19.3% in [4]; 30.2% in assay [5]; 56.1% in assay [6]. For the same compound, the growth in assay [7] is 61.7%; in [8], -8.18% (active); in [9], -83.2% (active); in [10], -89.7% (active); in [11] it was 3.13% (active); in assay [12] it was 2.03% (active). In addition, the growth in assay [13] is 71.5%; in assay [14], 76.9%; in [15] it was 24.2%; in assay [20], 44.1%; in [16] it was -91.5% (active); in assay [18] it was -80.7% (active). Moreover, the growth in [19] was -81.4% (active).
